Screening data deposited in PubChem by several laboratories.
CYP2C19 activ – increases human CYP2C19 enzyme activity | recombinant CYP2C19, luciferin-H EGE luminescence; stronger effect = higher value; 0 = fully inhibited enzyme, 1 = untreated enzyme | activation factor at 5 µM | 96,000 tested, under 10 active | AID 1025;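 active = activation factor of at least 2 at 5 µM in the primary screen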;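 note: 0 = wells with 2.5 mM tranylcypromine and 1 = vehicle-only wells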
Cav32 inh – blocks human Cav3.2 T-type calcium channel. B-score at 10 µM. hit rate 4% among 100,000. Cav3.2-expressing cells, Fluo-4 calcium fluorescence FDSS; stronger effect = lower value. O95180. AID 449739;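 active = single-dose well whose peak fluorescence ratio is a statistical outlier from its plate by either plate-standardised score or position-corrected B-score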
CYP2C19 inh – inhibitors of human CYP2C19 | P33261 | inhibition, % at 5 µM | AID 778 | hit rate 21% among 96,000 | CYP2C19 Supersomes, luciferin-H EGE luminescence, 30 min;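 active = CYP2C19 inhibition above a set limit at 5 µM in the primary screen, cut at about 50% in these data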;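 note: plate controls were negative control wells for no effect and 2.5 mM tranylcypromine positive control for full effect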
CYP2C9 act – increases human cytochrome P450 2C9 activity | recombinant CYP2C9, luciferin-H conversion, luminescence; stronger effect = higher value; factor 1 = untreated enzyme, 0 = blocked | activation factor at 5 µM | AID 1024 | hit rate 1.4% among 96,000;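 active = activation factor of 2 or more for CYP2C9 at a 5 µM dose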;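 note: 0 = sulfaphenazole-blocked wells and 1 = vehicle-only wells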
CYP2C9 inh – blocks human cytochrome P450 2C9 | CYP2C9 Supersomes, luciferin-H conversion, luminescence | hit rate 20% among 96,000 | AID 777 | inhibition, % at 5 µM;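 active = blocking of liver enzyme CYP2C9 beyond about 50% at 5 µM, limit read from the data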
* marks the source's active call; other numbers are inactive results; nt = not tested or not shown. Compounds with a hit are over-represented: about 27% of the library has one in this group of screens.

SMILES	CYP2C19 activ	Cav32 inh	CYP2C19 inh	CYP2C9 act	CYP2C9 inh
CSc1nc2nc(C)cc(-c3ccccc3)n2n1	1.1	0.666	-10.2	1	-0.7
CCCOc1ccc2c3c(c(=O)oc2c1)CCCC3	0.4	nt	58.7*	0.7	33.2
CCOCCCNC(=O)CCCOc1ccccc1	0.9	0.0123	7.9	1	-1.0
O=C(Nc1cc(C(F)(F)F)ccc1N1CCCC1)c1ccc2c(c1)OCO2	0.3	-3.43	69.2*	0.2	76.7*
O=C(Cn1nc(-c2ccccc2)c2ccccc2c1=O)Nc1cccnc1	0.8	0.141	19.7	0.3	72.0*
O=C1CC(Nc2ccccc2)C(=O)N1c1ccc(N2CCOCC2)cc1 (stereo not given)	1.2	0.864	-19.4	1.2	-20.0
COc1ccc(CCn2c(C)cc3c(c2=O)C(c2ccncc2)C(C#N)=C(N)O3)cc1OC (stereo not given)	0.2	0.435	82.9*	0.2	79.2*
CCc1cccc2c(C#N)cn(CC(=O)NCc3ccco3)c12	0.5	-1.98	51.3*	0.9	14.5
C/C(=N/NC(=O)c1ccccn1)c1ccco1	0.4	0.442	56.8*	0.8	18.9
C=CCNC(=O)CC(=O)N/N=C/c1ccc(C(=O)OC)cc1	1	0.581	-3.7	1.1	-5.4
FC(F)(F)c1cc(-c2ccc(Cl)cc2)nc2ncnn12	1.1	0.331	-7.4	1.1	-10.1
COc1ccc(CCNC(=O)C2CCN(C(=O)NC3CCCCC3)CC2)cc1	nt	0.191	nt	nt	nt
CCOC(=O)CC(=O)CSc1nc(C)cc(C)c1C#N	0.3	0.574	69.8*	0.7	33.9
Cc1ccc(C(=O)c2coc3ccc(O)c(Cl)c23)cc1	0.5	-5.15*	54.4*	0.9	6.3
CCOC(=O)N1CCN(C(=O)C2CC(c3ccccc3OC)=NO2)CC1 (stereo not given)	0.9	1.43	9.5	1.1	-11.0
Cc1cc(C)n(-c2nc(NCCC(C)C)c3c4c(sc3n2)COC(C)(C)C4)n1	0.9	nt	9.2	0.7	30.5
OC(Cn1cncn1)(Cn1cncn1)c1ccc(F)cc1F	nt	0.543	nt	nt	nt
Cc1ccc(C(=O)N2CCN(C)CC2)cc1S(=O)(=O)N1CCCCC1	0.9	1.66	9.7	0.9	6.7
Cc1noc(/C=C/NCc2cccnc2)c1S(=O)(=O)N(C)CC(=O)N1CCc2ccccc21	0.8	1.85	17.0	0.2	77.6*
Cc1occc1-c1nnc(SCC(=O)c2ccc(F)cc2)o1	0.2	-2.75	83.8*	0.7	32.0
O=C(O)c1ccccc1C(=O)OCc1ccccc1	1	-0.0738	-2.2	1.1	-8.3
COc1ccc(OC)c(CN2CCN(c3ccccc3OC)CC2)c1	0.2	nt	77.9*	0.6	35.9
CNC(=S)N1N=C(c2ccc(Br)cc2)CC1c1ccc(Br)cc1 (stereo not given)	0	-6.65*	98.1*	0.1	94.6*
CCCCOC(=O)CSC1=C(C#N)C(c2ccccc2OCC)C(C#N)C(=O)N1 (stereo not given)	0.5	-3.7	49.5	0.2	78.8*
CN(C)CCCNC(=O)C1CCNCC1	1	0.686	4.8	1	-0.6
SMILES	CYP2C19 activ	Cav32 inh	CYP2C19 inh	CYP2C9 act	CYP2C9 inh
O=C(COC(=O)[C@H](Cc1ccccc1)N1C(=O)c2ccccc2C1=O)Nc1ccc2c(c1)OCO2	0.2	-4.26	81.1*	0	98.6*
Cc1ccc2c(c1)C(N1CCCC1=O)CC(c1ccco1)N2 (stereo not given)	0.2	-0.737	77.7*	0.7	28.7
Cn1c(C(=O)O)c(CC(=O)Nc2ccccc2F)c2ccccc21	0.4	-0.459	59.4*	0.1	93.0*
CCc1ccc(-c2nc(CSCC(=O)N3CCN(c4ccccn4)CC3)c(C)o2)cc1	0.6	-6.83*	35.9	0.4	64.4*
COc1ccc(-n2c(=O)c3ccccc3n(CC(=O)NC3CCCC3)c2=O)c(OC)c1	1.1	0.165	-13.8	1.1	-5.6
O=C(CSc1nnc(-c2csc3c2CCCC3)o1)Nc1ccccc1	1.1	-0.249	-9.9	1.1	-8.5
CCn1c(CNc2ccc(F)cc2)nnc1SCC(=O)Nc1ccc(OC)cc1	nt	-1.26	nt	nt	nt
O=C(O)[C@H](CO)Nc1ncnc2sc3c(c12)CCC3	0.9	nt	10.9	1.2	-15.7
CCCNc1nc2c(c(=O)[nH]c(=O)n2C)n1CCC(C)C	0.9	-0.0872	9.6	0.5	49.2
CCC(c1nnnn1C(C)(C)CC)N(CCCO)Cc1cc2cc(C)cc(C)c2[nH]c1=O (stereo not given)	0.4	-0.011	62.6*	0.2	76.1*
CC(C)C1Cc2c(sc3[nH]c(=S)n(Cc4ccccc4)c(=O)c23)CO1 (stereo not given)	1	-2.61	4.4	0.2	76.9*
Cn1ncc(C#N)c1NC(=O)C1CC(c2ccc(Cl)c(Cl)c2)=NO1 (stereo not given)	0.2	-0.803	84.7*	0.5	51.3*
CC(=O)C1=C(O)C(=O)N(Cc2ccccc2)C1c1ccco1 (stereo not given)	1	0.446	-2.4	0.9	13.6
O=C1C=C(c2ccc(Cl)cc2)OC2(CCCC2)O1	0.8	-0.584	24.1	0.6	36.1
CCSc1nc2sc3c(c2c(=O)n1C1CCCCC1)CCN(C)C3	0.3	nt	71.4*	0.6	42.8
COc1ccc(C(=O)NCc2cccnc2)cc1Br	0.7	-0.866	27.7	0.3	72.5*
COc1ccc2nc(-c3ccc(F)cc3)sc2c1	nt	0.0949	nt	nt	nt
C=CCn1c(SCC(=O)Nc2ccccc2OC)nnc1-c1ccco1	0.5	0.0565	54.1*	0.9	9.6
COc1cc(C2CC(=O)c3cnc(N)nc3C2)cc(OC)c1OC (stereo not given)	0.9	0.759	7.2	1	-1.5
Cc1ccc2c(c1)C(C)(C)[C@]1(C)NC(=O)CCN21	0.8	0.228	24.7	0.8	21.2
O=C1CCC(=O)N1OCCOc1ccc2c(c1)CCC2	1.1	0.352	-5.2	1.3	-25.8
CC(C)CCNC(=O)C12CN(Cc3ccccc3)CC1C(c1cccc([N+](=O)[O-])c1)=NO2 (stereo not given)	0.5	-4.7*	48.2	0.6	43.8
Cc1nn(Cc2ccc(F)cc2)c(C)c1NC(=O)c1noc2c1CCCCC2	0.4	-0.575	55.7*	0.2	76.8*
CC1CN(c2nc(-c3ccc(Br)cc3)nnc2-c2ccccc2)CC(C)N1 (stereo not given)	0.9	nt	7.6	0.9	12.3
N#C/C(=C\c1ccc(N2CCCC2)c([N+](=O)[O-])c1)c1nc2ccccc2[nH]1	0.7	-1.22	30.6	0.8	20.0
COc1ccc2nc(NC(=O)CSC3=NCCS3)sc2c1	0.4	-1.96	64.5*	0.7	29.1
COc1ccc(CNc2cc([N+](=O)[O-])ccc2OC)cc1	0.5	-2.79	52.4*	0.3	74.7*
